Some test systems named below: HCT-15 colon; HT29 colon; SNB-75 CNS; SNB-19 CNS; U251 CNS; PC-3 prostate; SK-MEL-5 melanoma; LOX IMVI melanoma; SK-MEL-28 melanoma; SK-MEL-2 melanoma; EKVX NSCLC; SN12C renal; UO-31 renal; TK-10 renal; ACHN renal; CAKI-1 renal; A498 renal; CCRF-CEM leukemia; MOLT-4 leukemia; UACC-62 melanoma.
Common to all, as to experiment: NCI-60 one-dose screen, 48 h (100 = growth as untreated, 0 = no growth, -100 = all killed)
What all share (conditions): 10 µM unless noted

This is part of a sample that, as a whole, favours compounds with a hit. Of some 83,000 tested, about 20% had one in any assay.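 How to read the values: 0–100, growth inhibition (40 = 60% inhibited); 0, no net growth; -100 to 0, cell death (-40 = 40% of starting cells died; -100 = all dead).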 Unmarked numbers belong to inactive results. Calls of active or inactive are those of the source. Rule for the calls: active = growth percent below 10; inactive = the rest.

Regarding `N#Cc1c(-c2cccc(Cl)c2)cc(-c2cccnc2)[nH]c1=O`, the growth is 44.8% in the assay with HCT-15 colon; 115% with HT29 colon; 61.1% in the assay on SNB-75 CNS; 67.9% with SNB-19 CNS; 71.8% in the assay on U251 CNS; 87.3% in the assay on PC-3 prostate. In addition, the growth in the assay with SK-MEL-5 melanoma is 67.1%; with LOX IMVI melanoma it was 81.2%; in the assay on SK-MEL-28 melanoma it was 64.4%; in the assay on SK-MEL-2 melanoma it was 79.7%; with EKVX NSCLC it was 100%; with SN12C renal it was 82.6%. The growth with UO-31 renal was 64.3%; with TK-10 renal it was 127%; with ACHN renal, 89%; in the assay with CAKI-1 renal, 72.8%; in the assay on A498 renal, 101%; in the assay with CCRF-CEM leukemia, 71.5%. In addition, the growth in the assay with MOLT-4 leukemia was 72.1%.

Turning to `COCCn1cc(-c2nc(-c3cc4cccnc4n3C)cs2)c2ccccc21`, the growth is 21.5% in the assay on HCT-15 colon; 12.9% in the assay with HT29 colon; 61.3% with SNB-75 CNS; 63.5% with SNB-19 CNS; 33.3% in the assay with U251 CNS; 27.5% with PC-3 prostate. The growth was 2.5% (active) in the assay on SK-MEL-5 melanoma; 46.2% in the assay on UACC-62 melanoma; 38.7% in the assay with LOX IMVI melanoma; 73.1% with SK-MEL-28 melanoma; 18.7% in the assay on SK-MEL-2 melanoma; 19.8% in the assay on EKVX NSCLC. The growth in the assay on UO-31 renal is 52.1%; with TK-10 renal, 44.2%; with ACHN renal, 54.9%; in the assay on CAKI-1 renal, 60.7%; in the assay with A498 renal, 33.2%; in the assay with CCRF-CEM leukemia, 46.2%. Also, the growth with MOLT-4 leukemia is 26.6%.

`N#Cc1nn(-c2cc(=O)[nH]c3ccc(Br)cc23)c(N)c1C#N`: the growth is 99.3% with HCT-15 colon; 94.8% in the assay with HT29 colon; 87.3% in the assay on SNB-75 CNS; 105% in the assay with SNB-19 CNS; 106% in the assay with U251 CNS; -86.9% (active) in the assay on PC-3 prostate. Also, the growth is 101% in the assay with SK-MEL-5 melanoma; 102% in the assay on LOX IMVI melanoma; 101% with SK-MEL-28 melanoma; 103% in the assay on SK-MEL-2 melanoma; 87.5% in the assay with EKVX NSCLC; 87.3% in the assay with SN12C renal. For the same compound, the growth is 65.7% with UO-31 renal; 110% in the assay on TK-10 renal; 91% with ACHN renal; 90.5% in the assay on CAKI-1 renal; 105% in the assay with A498 renal; -32% (active) in the assay with CCRF-CEM leukemia. Moreover, the growth with MOLT-4 leukemia was -16.1% (active).

As to `O=C(C[C@]1(O)C(=O)Nc2ccc(Br)cc21)c1ccco1`, the growth is 105% with HCT-15 colon; 101% in the assay on HT29 colon; 96.1% in the assay on SNB-75 CNS; 95.6% in the assay on SNB-19 CNS; 100% in the assay with U251 CNS; 92.6% in the assay with PC-3 prostate. Moreover, the growth was 93.3% in the assay with SK-MEL-5 melanoma; 90.7% in the assay on UACC-62 melanoma; 89.9% in the assay on LOX IMVI melanoma; 117% in the assay on SK-MEL-28 melanoma; 94.5% in the assay with SK-MEL-2 melanoma; 107% in the assay with EKVX NSCLC. The growth with UO-31 renal was 75.4%; in the assay on TK-10 renal it was 125%; in the assay on ACHN renal it was 109%; in the assay with CAKI-1 renal, 93.4%; in the assay on A498 renal, 103%; in the assay with CCRF-CEM leukemia, 104%. Moreover, the growth in the assay on MOLT-4 leukemia is 102%.

Take `COc1cc(/C=C/c2cn[nH]c2-c2ccc(C)cc2)cc(OC)c1OC`: the growth in the assay on HCT-15 colon is 23%; in the assay on HT29 colon it was 6.79% (active); in the assay with SNB-75 CNS, 29.5%; with SNB-19 CNS, 48.2%; in the assay with U251 CNS, 22.6%; in the assay with PC-3 prostate it was 28.2%. In addition, the growth with SK-MEL-5 melanoma is 12%; in the assay with UACC-62 melanoma it was 32.8%; in the assay on LOX IMVI melanoma, 40.6%; in the assay on SK-MEL-28 melanoma it was 56.8%; in the assay with SK-MEL-2 melanoma, 2.13% (active); in the assay with EKVX NSCLC, 47.8%. In addition, the growth with UO-31 renal was 45.9%; in the assay on TK-10 renal it was 66%; in the assay on ACHN renal, 49.4%; in the assay on CAKI-1 renal it was 32.6%; with CCRF-CEM leukemia, 24.8%; in the assay with MOLT-4 leukemia it was 22.8%.

Take `CCOC(=O)c1cnn(CC(C)O)c1NC(=O)NCc1cccc(F)c1` (stereo unspecified): the growth in the assay with HCT-15 colon was 107%; with HT29 colon it was 84.3%; with SNB-75 CNS it was 104%; with SNB-19 CNS, 107%; with U251 CNS it was 97.4%; in the assay on PC-3 prostate, 73.3%. Further, the growth was 100% in the assay with SK-MEL-5 melanoma; 97.1% in the assay with LOX IMVI melanoma; 113% in the assay with SK-MEL-28 melanoma; 85.6% in the assay with SK-MEL-2 melanoma; 99.9% with EKVX NSCLC; 103% in the assay on SN12C renal. In addition, the growth in the assay on UO-31 renal is 91.7%; in the assay with TK-10 renal, 86.9%; in the assay with ACHN renal it was 106%; with CAKI-1 renal, 97.3%; with A498 renal, 96.4%; in the assay on CCRF-CEM leukemia it was -2.06% (active). Further, the growth with MOLT-4 leukemia was 81.4%.

`COC12C=C/C(=C(/C(=O)OCc3cncnc3)C(=O)CCCCCCCCC3(OC)C=C/C(=C(/C(=O)OCc4cncnc4)C(=O)CCCCCCCC1)O3)O2`: the growth in the assay on HCT-15 colon is -49.1% (active); in the assay on HT29 colon, 1.94% (active); in the assay with SNB-75 CNS, 22.4%; in the assay on SNB-19 CNS, 10.9%; in the assay with U251 CNS, -36.5% (active); in the assay with PC-3 prostate, -55.1% (active). The growth is -79.9% (active) in the assay on SK-MEL-5 melanoma; -56.9% (active) in the assay with UACC-62 melanoma; -61.8% (active) in the assay on LOX IMVI melanoma; -45% (active) in the assay with SK-MEL-28 melanoma; -13.1% (active) in the assay on SK-MEL-2 melanoma; -20.5% (active) with EKVX NSCLC. The growth is -73.6% (active) with UO-31 renal; -23.6% (active) with TK-10 renal; -93.7% (active) in the assay on ACHN renal; -43.5% (active) with CAKI-1 renal; -94.1% (active) with A498 renal; -18.2% (active) in the assay with CCRF-CEM leukemia. For the same compound, the growth in the assay on MOLT-4 leukemia was -13.4% (active).

`CCCn1c(=S)sc2c(NNC(C)=O)nc(C)nc21`: the growth in the assay with HCT-15 colon was 90.2%; in the assay on HT29 colon, 103%; with SNB-75 CNS it was 89.9%; in the assay with SNB-19 CNS it was 92.4%; in the assay on U251 CNS, 91.1%; with PC-3 prostate it was 90.3%. In addition, the growth with SK-MEL-5 melanoma was 96.4%; in the assay with LOX IMVI melanoma, 87%; with SK-MEL-28 melanoma it was 141%; in the assay with SK-MEL-2 melanoma, 92.5%; in the assay with EKVX NSCLC it was 88.5%; in the assay on SN12C renal it was 101%. Further, the growth is 90% in the assay with UO-31 renal; 94.5% in the assay on TK-10 renal; 88.1% with ACHN renal; 70.7% with CAKI-1 renal; 78.1% in the assay with A498 renal; 88% in the assay on CCRF-CEM leukemia. Besides, the growth with MOLT-4 leukemia is 114%.

The values are drawn from PubChem BioAssay (NCI).
